In PubChem BioAssay (NCATS):
Unmarked numbers belong to inactive results. Calls follow the shape of the dose curve; as a rule, active = well fitted curve in the direction sought with a large enough effect; inconclusive = small, poorly fitted or top-dose-only effect, or another doubt; inactive = no such curve, though single readings can be large or run the other way.

Target: Hexokinase-4 (Homo sapiens) + Glucokinase regulatory protein (Homo sapiens) (UniProt P35557+Q14397)
Experiment: qHTS assay for inhibitors of recombinant human GCK-GKRP interaction: HTRF assay (AID 743207);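 also: 0% = DMSO with GCK present and -100% = DMSO wells lacking GCK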
Conditions: recombinant GCK-GKRP HTRF binding, 60 min, with sorbitol-6-phosphate; series mostly up to 57.5 µM; activity change, negative = inhibition: at the top concentration
How it was run: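 HTRF read-out (ex 320 nm; 615/665 nm emission) after 60 min RT equilibration of 5 nM GST-GCK, 5 nM FLAG-GKRP, 2 uM S6P, compound and anti-FLAG/anti-GST detection antibodies; signal normalized between DMSO wells with and without GCK.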

Sequence of Hexokinase-4 (Homo sapiens) + Glucokinase regulatory protein (Homo sapiens) (P35557 whole entry, looked up): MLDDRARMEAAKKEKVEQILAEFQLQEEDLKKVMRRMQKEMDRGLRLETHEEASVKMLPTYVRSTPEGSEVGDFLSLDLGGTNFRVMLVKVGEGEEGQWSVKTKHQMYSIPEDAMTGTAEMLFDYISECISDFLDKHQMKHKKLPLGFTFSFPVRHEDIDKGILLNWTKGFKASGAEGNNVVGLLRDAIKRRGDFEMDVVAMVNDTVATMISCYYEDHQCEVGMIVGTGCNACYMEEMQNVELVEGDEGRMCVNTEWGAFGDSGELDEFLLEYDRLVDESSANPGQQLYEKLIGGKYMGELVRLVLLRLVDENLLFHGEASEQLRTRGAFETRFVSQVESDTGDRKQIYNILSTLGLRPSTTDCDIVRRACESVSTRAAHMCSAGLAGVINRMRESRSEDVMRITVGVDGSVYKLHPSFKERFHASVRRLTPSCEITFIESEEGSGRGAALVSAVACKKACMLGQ
Sequence of Hexokinase-4 (Homo sapiens) + Glucokinase regulatory protein (Homo sapiens) (Q14397 whole entry, looked up): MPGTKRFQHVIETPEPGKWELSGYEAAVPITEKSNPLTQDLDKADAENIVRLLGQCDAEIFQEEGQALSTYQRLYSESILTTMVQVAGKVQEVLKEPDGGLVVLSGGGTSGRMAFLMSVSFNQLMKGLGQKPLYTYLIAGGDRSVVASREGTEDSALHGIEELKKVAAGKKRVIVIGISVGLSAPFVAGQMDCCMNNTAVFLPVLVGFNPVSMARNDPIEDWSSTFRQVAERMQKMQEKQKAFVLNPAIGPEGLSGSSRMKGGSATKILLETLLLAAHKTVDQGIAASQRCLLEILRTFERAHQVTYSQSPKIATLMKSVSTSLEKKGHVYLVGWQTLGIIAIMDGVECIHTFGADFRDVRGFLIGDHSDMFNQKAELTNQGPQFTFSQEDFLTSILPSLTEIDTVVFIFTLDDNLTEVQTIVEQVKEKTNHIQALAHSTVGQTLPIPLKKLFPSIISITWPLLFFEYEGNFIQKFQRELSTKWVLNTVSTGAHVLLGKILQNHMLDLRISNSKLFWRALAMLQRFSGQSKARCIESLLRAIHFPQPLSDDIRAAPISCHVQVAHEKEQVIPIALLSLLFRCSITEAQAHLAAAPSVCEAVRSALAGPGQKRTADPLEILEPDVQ

Row | Structure (SMILES) | activity change, negative = inhibition
1 | CCCCCCCCCCCCCCC[C@H](O)[C@H](N)CO | 11.6%
2 | c1ccc(C(NCCNC(c2ccccc2)c2ccccc2)c2ccccc2)cc1 | -7.57%
3 | CC[C@H](NC(=O)c1c(C)c(-c2ccccc2)nc2ccccc12)c1ccccc1 | -0.502%
4 | O=C(O)c1ccccc1Nc1cccc(OCc2ccc3ccccc3n2)c1 | 20.2%
5 | C=CCN1CCc2c(cc(O)c(O)c2Br)[C@@H](c2ccccc2)C1 | -6.7%
6 | O=c1[nH]c2ccccc2c2ccccc12 | -1.42%
7 | COc1ccc(-c2cc3ncc(C)n3c(Nc3ncccc3C(N)=O)n2)cc1OC | 1.36%
8 | CN1CCCC1CCOC(C)(c1ccccc1)c1ccc(Cl)cc1 (stereo not drawn) | -6.17%
9 | N[C@@H](Cc1c[nH]c2ccccc12)C(=O)O | 3.44%
10 | COc1ccc(NC(=O)c2ccc(-c3ccc(-c4noc(C)n4)cc3C)cc2)cc1N1CCN(C)CC1 | 11.7%
11 | COc1ccccc1N1CCN(CCCCN2C(=O)c3ccccc3C2=O)CC1 | -5.5%
12 | C=CCN1CCc2c(cc(O)c(O)c2Cl)C(c2ccccc2)C1 (stereo not drawn) | -4.07%
13 | CC(C)NC[C@H](O)COc1cccc2ccccc12 | 6.51%
14 | CCCC[C@@]1(C2CCCC2)Cc2cc(OCC(=O)O)c(Cl)c(Cl)c2C1=O | 6.15%
15 | C[C@]12C=CC(=O)C=C1CC[C@@H]1C2=CC[C@]2(C)[C@@H](C(=O)CN3CCN(c4cc(N5CCCC5)nc(N5CCCC5)n4)CC3)CC[C@@H]12 | 7.27%
16 | N#CC(C#N)=C(N)/C(C#N)=C/c1ccc(O)cc1 | -2.89%
17 | Cc1cccc(C2CN(C)CCc3c2cc(O)c(O)c3Cl)c1 (stereo not drawn) | 0.241%
18 | COc1ccc(C(=O)NCc2cccnc2)cc1C(=O)NCc1cccnc1 | 12.9%
